Results with a measured potency or affinity are listed apart. Calls of active or inactive are those of the source.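 The calls were made as follows: active = viability loss with a fitted half-maximal dose at or below twice the top valid dose, in every repeat test; inconclusive = repeat tests disagree, or a flat partial loss, or a poor fit; inactive = all tests inactive, including signal rising instead of falling.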

The text below walks through data of PubChem BioAssay AID624429 (Broad Institute, 2012).

The nature of this experiment: SK-MEL-5 parental line viability, dose response, MITF inhibitor project, cell-based, CellTiter-Glo, dry powder, set 6 (AID 624429).

Consider `NC1=C(NS(=O)(=O)c2ccc(Br)s2)C(=O)c2ccccc2C1=O`, for which the result was inactive.
